PubChem BioAssay
Active and inactive are the calls of the source.

What was measured:
Albumin (Bos taurus) = Albumin (Bos taurus) (UniProt P02769); experiment: bovine serum albumin binders on microarray, profiling panel, artefact control for SMM control protein annotation, biochemical, small-molecule microarray, Alexa647 label, 635/667 nm fluorescence (AID 1118); conditions: BSA-A647 binding, fluorescence 635 nm, higher = more signal;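 also: score merges 667 nm emission intensity and signal-to-noise per printed compound spot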
Chain of Albumin (Bos taurus) (P02769 whole entry, looked up): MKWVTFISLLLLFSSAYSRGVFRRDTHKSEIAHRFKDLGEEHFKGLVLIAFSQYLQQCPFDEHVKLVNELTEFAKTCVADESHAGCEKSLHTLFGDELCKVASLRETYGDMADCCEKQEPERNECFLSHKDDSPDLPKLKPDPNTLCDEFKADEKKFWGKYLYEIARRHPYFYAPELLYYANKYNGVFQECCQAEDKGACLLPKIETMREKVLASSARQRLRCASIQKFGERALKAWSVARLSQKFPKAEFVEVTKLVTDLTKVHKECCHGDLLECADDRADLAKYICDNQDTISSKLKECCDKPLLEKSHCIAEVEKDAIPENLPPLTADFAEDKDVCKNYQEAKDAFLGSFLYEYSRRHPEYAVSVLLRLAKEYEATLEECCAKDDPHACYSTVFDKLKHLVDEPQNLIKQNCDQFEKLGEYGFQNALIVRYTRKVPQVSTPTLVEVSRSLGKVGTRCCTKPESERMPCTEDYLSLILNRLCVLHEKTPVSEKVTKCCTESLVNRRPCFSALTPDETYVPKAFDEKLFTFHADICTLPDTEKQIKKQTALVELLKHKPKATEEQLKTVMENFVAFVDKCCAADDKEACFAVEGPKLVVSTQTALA

[1] = small-molecule microarray binders of probe aXIP, primary screen, biochemical, NeuroSMM set, 635/667 nm fluorescence (AID 1119); conditions: higher = more signal, called active from +8 up or from −8 down;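 also: probe is the protein aXip251-270 applied at 1 µg/mL to compound-printed slides; binding of probe to printed compounds measured as 667 nm fluorescence plus signal to noise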
[2] = small-molecule binders of probe aNOTCH3, primary screen, biochemical, small-molecule microarray, 635/667 nm fluorescence (AID 1120); conditions: higher = more signal;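 also: probe is a biotin-tagged antibody raised against NOTCH3 rather than NOTCH3 protein; score merges spot fluorescence near 667 nm with spot signal to noise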
[3] = small-molecule binders of probe aNOTCH2, primary screen, biochemical, small-molecule microarray, 635/667 nm fluorescence (AID 1121); conditions: higher = more signal;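 also: score merges feature fluorescence read at 667 nm with its signal to noise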
[4] = target: Carbonic anhydrase 2 (Homo sapiens) (UniProt P00918); experiment: CAII small-molecule binders, profiling panel, biochemical, small-molecule microarray, Alexa647-labelled CAII (AID 1122); conditions: CAII-A647 binding fluorescence, higher = more signal
[5] = COS7 lysate on small-molecule microarray, probe aHis, 635 nm (AID 1123); conditions: COS7 cell lysate, fluorescence, higher = more signal;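 also: z-score combines 667nm fluorescence intensity with signal-to-noise per printed compound spot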
[6] = compound binding in COS7 lysate, probe aLAP1, primary screen, cell lysate, small-molecule microarray (AID 1124); conditions: probe aLAP1, fluorescence, higher = more signal;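 also: lysate comes from COS7 cells expressing LAP1 and is applied at 0.3 µg/mL; score merges spot fluorescence near 667 nm with signal-to-noise over triplicate slides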
Sam68 (KHDRBS1) = experiment: Sam68 small-molecule binders, primary screen, biochemical, small-molecule microarray, 635 nm fluorescence (AID 1125); conditions: small-molecule microarray binding, higher = more signal;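 also: score merges 667 nm channel intensity with signal to noise over triplicate slides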
[7] = tested on: Chordin-like protein 2 (CHRDL2); experiment: CHRDL2 small-molecule binders, primary screen, biochemical, small-molecule microarray, 635 nm fluorescence (AID 1126); conditions: small-molecule microarray binding, fluorescence 635 nm; higher = more signal;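 also: printed compound slides probed with Chrdl2 protein at 4 µg/mL for 1 h at 4 C; score merges 667 nm emission intensity with signal to noise over three replicate slides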
[8] = target: Concanavalin-A (Canavalia ensiformis) (UniProt P02866); experiment: ConA small-molecule binders, primary screen, artefact control for SMM control protein annotation, biochemical, small-molecule microarray, Alexa647 label, 635 nm (AID 1127); conditions: ConA-A647 binding fluorescence, higher = more signal;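 also: z combines 667 nm emission intensity with signal-to-noise across three replicate slides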
Chain of Concanavalin-A (Canavalia ensiformis) (P02866 whole entry, looked up): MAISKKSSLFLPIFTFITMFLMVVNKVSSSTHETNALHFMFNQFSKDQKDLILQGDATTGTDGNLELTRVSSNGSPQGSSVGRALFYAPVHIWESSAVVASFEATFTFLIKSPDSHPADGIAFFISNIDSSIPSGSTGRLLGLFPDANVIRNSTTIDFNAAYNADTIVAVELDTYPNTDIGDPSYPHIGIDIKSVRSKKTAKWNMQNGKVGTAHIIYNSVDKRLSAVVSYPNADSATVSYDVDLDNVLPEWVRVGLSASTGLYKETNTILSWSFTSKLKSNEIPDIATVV

[9] = anti-His antibody binders, primary screen, artefact control for SMM control protein annotation, biochemical, small-molecule microarray, 635 nm fluorescence (AID 1128); conditions: anti-His Alexa647 antibody binding, higher = more signal;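 also: score merges feature fluorescence with signal-to-noise for each printed compound spot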
[10] = tested on: Human papillomavirus type 1a E7 protein (residues 1-88); experiment: HPV1a E7 small-molecule binders, primary screen, biochemical, small-molecule microarray, residues 1-88, 635 nm (AID 1129); conditions: small-molecule microarray binding, fluorescence 635 nm; higher = more signal
[11] = target: Focal adhesion kinase 1 (Homo sapiens) (UniProt Q05397); experiment: small-molecule microarray binders of FAK, primary screen, biochemical, 635/667 nm fluorescence, BSA, DTT (AID 1130); conditions: PTK2 binding, 635 nm fluorescence, higher = more signal;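 also: composite of spot emission at 667 nm and signal to noise over triplicate slides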
Chain of Focal adhesion kinase 1 (Homo sapiens) (Q05397 whole entry, looked up): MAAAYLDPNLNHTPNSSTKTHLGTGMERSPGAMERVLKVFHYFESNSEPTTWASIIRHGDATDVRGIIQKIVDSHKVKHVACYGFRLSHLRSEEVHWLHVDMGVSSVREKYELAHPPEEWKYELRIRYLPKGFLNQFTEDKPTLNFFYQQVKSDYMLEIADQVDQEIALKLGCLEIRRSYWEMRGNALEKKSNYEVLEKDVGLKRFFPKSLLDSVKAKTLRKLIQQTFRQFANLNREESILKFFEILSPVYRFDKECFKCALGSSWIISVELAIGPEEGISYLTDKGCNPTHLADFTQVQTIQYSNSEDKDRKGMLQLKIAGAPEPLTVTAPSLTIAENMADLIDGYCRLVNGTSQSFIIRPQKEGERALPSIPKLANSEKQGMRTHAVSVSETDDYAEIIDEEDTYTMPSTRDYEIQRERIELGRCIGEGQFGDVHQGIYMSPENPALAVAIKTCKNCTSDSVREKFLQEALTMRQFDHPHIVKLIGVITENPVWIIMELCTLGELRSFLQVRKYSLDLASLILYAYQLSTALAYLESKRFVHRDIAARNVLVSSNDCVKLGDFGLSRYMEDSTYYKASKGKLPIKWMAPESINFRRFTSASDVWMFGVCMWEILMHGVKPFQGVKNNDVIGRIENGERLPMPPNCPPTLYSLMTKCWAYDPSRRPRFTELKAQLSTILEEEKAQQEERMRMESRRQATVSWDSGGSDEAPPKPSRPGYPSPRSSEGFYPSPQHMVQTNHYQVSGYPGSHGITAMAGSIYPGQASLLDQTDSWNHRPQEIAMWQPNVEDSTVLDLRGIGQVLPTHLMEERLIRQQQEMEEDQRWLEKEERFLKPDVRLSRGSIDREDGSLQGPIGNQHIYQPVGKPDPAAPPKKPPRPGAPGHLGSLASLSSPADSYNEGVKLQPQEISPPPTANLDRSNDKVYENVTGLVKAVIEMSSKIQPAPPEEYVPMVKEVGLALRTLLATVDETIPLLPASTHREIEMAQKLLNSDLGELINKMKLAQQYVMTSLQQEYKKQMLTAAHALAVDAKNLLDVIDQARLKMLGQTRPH

[12] = tested on: Fibrinogen (Alexa647-labelled); experiment: fibrinogen binders on compound microarrays, profiling panel, artefact control for SMM control-protein annotation, biochemical, small-molecule microarray, 635/667 nm fluorescence (AID 1131); conditions: fibrinogen-A647 binding fluorescence, higher = more signal;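 also: z-score merges 667 nm fluorescence with per-spot signal-to-noise over triplicate slides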
[13] = target: Follistatin (Homo sapiens) (UniProt P19883); experiment: follistatin binders on small-molecule microarrays, primary screen, biochemical, small-molecule microarray, 635/667 nm fluorescence (AID 1132); conditions: FST binding, 635 nm fluorescence, higher = more signal
Chain of Follistatin (Homo sapiens) (P19883 whole entry, looked up): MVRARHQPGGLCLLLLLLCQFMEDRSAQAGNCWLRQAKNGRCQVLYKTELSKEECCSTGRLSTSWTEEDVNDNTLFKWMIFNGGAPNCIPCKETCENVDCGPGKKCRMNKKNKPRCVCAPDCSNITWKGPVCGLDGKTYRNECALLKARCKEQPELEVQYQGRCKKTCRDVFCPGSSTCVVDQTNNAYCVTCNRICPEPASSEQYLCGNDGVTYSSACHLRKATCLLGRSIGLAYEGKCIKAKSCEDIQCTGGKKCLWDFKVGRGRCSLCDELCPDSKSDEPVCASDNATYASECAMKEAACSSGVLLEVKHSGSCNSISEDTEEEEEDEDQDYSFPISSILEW

[14] = target: Fibroblast growth factor 2 (Homo sapiens) (UniProt P09038); experiment: FGF2 binders on small-molecule microarrays, primary screen, biochemical, small-molecule microarray, 635/667 nm fluorescence (AID 1133); conditions: small-molecule microarray binding, FGF2, fluorescence 635/667; higher = more signal
Chain of Fibroblast growth factor 2 (Homo sapiens) (P09038 whole entry, looked up): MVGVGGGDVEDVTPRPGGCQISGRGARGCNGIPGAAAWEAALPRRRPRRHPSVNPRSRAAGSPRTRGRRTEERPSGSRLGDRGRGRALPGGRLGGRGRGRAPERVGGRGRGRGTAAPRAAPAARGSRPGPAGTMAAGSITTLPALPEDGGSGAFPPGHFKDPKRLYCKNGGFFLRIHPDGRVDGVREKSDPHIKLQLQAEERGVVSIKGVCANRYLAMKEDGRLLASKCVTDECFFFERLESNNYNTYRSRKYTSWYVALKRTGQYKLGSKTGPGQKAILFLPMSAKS

[15] = mitochondrial membrane potential change in A549 cells, profiling panel, cell-based, JC-1 fluorescence, basal, 24 h, 100 nL (AID 1138); conditions: higher = more signal;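 also: A549 lung adenocarcinoma cells under basal conditions with no added stimulus; test concentration not given here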
Lefty1 = Lefty1 binders on small-molecule microarrays, primary screen, biochemical, small-molecule microarray, 635/667 nm fluorescence (AID 1139); conditions: small-molecule microarray binding, fluorescence 635/667; higher = more signal
[16] = tested on: wheat germ agglutinin (Triticum aestivum), Alexa647-labelled; experiment: wheat germ agglutinin binders on compound microarrays, profiling panel, artefact control for SMM control-protein annotation, biochemical, small-molecule microarray, 635/667 nm fluorescence (AID 1140); conditions: WGA-A647 binding, 635 nm fluorescence, higher = more signal;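 also: score merges 667 nm feature emission with signal to noise over triplicate slides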
[17] = target: Luciferin 4-monooxygenase (Photinus pyralis) (UniProt P08659); experiment: firefly luciferase enzyme inhibitors, primary screen, biochemical, luminescence, purified enzyme, 2006 set (AID 1141); conditions: SteadyGlo luminescence, 30 min, higher = more signal, called active from +8 up or from −8 down;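 also: cell-free assay with purified firefly luciferase at 100 ng per well in PBS; test concentration not given here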
Chain of Luciferin 4-monooxygenase (Photinus pyralis) (P08659 whole entry, looked up): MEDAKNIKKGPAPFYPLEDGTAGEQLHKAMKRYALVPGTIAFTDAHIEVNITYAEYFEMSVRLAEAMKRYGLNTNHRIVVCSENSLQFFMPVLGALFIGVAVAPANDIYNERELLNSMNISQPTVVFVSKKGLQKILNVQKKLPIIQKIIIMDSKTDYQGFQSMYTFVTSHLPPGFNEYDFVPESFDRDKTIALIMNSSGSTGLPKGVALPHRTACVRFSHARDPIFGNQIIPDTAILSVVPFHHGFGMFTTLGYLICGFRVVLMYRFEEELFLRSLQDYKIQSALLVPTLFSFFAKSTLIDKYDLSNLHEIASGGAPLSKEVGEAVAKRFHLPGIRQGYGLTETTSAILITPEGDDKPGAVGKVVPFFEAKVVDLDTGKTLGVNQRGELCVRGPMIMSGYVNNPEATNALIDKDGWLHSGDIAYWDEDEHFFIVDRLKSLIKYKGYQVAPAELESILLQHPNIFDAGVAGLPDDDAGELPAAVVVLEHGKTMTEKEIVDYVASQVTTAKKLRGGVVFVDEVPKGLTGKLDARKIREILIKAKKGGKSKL

SMILES	composite z-score (Albumin (Bos taurus))	composite Z-score [1]	composite z-score [2]	composite z-score [3]	composite z-score [4]	composite z-score [5]	composite z-score [6]	composite z-score (Sam68 (KHDRBS1))	composite z-score [7]	composite z-score [8]	composite z-score [9]	composite z-score [10]	composite z-score [11]	composite z-score [12]	composite z-score [13]	composite z-score [14]	z-score [15]	composite z-score (Lefty1)	composite z-score [16]	z-score [17]
O=C1C[C@@](C(=O)NCCN2CCOCC2)(c2ccc([N+](=O)[O-])cc2)[C@@H](c2ccc(CO)cc2I)N1CC12CC3CC(CC(C3)C1)C2	-0.091	0.0692 (inactive)	0.0842	-0.037	0.584	1.77	0.811	1.33	0.392	0.987	1.37	1.24	0.656	0.954	1.19	1.22	-0.826	1.08	0.981	-1.51 (inactive)
COC(=O)[C@@]1(Cc2ccc(OC)cc2)[C@H]2c3cc(C(=O)N(C)C)n(C)c3C[C@H]2CN1C(=O)c1ccccc1	1.03	0.0517 (inactive)	0.839	0.284	0.76	3.16	0.0675	1.31	-0.1	1.15	0.392	1.27	0.698	0.97	1.22	0.0022	1.05	0.146	1.11	1.82 (inactive)
Cc1ccc(N2C(=O)c3ccccc3[C@@H](C(=O)NC3CC3)[C@@H]2c2ccc(CO)cc2)nc1	-0.301	-0.648 (inactive)	-0.481	-0.165	0.677	-0.663	0.653	-2.27	-1.97	-0.616	0.442	-0.372	-1.29	-3.9	-0.71	0.392	-0.487	-1.79	-0.0414	0.309 (inactive)
NC(=O)NCC#Cc1ccc2c(c1)[C@]1(C(=O)N2)[C@H](c2ccccc2OCCO)N2[C@H](c3ccccc3)[C@H](c3ccccc3)OC(=O)[C@H]2[C@@H]1C(=O)Nc1nc2ccccc2s1	0.403	0.105 (inactive)	0.288	-0.123	0.237	1.63	0.0159	1.07	-0.287	0.748	0.111	0.844	0.346	0.613	0.759	0.244	-2.13	0.373	0.89	0.302 (inactive)
COCCCNC(=O)[C@@]1(C)c2ccccc2C(=O)N(C(C)C)[C@H]1c1ccc(CO)cc1	-0.106	0.466 (inactive)	0.0001	0.0023	0.693	0.75	0.0526	1.16	1.08	0.67	1.42	1.14	0.624	0.648	1.16	0.802	0.168	0.499	0.342	-0.336 (inactive)
CCOC(=O)C[C@H]1[C@H](OC(=O)c2ccc(C(=O)c3ccccc3)cc2)[C@@H](NC(=O)c2ccccc2)c2cc(OCCCO)ccc2N1C(=O)c1ccc2ccccc2n1	0.783	-0.386 (inactive)	0.0561	-0.0187	0.418	1.53	0.612	1.33	-0.284	1.05	1.03	1.06	0.281	0.788	-0.0746	-0.268	0.586	0.536	0.324	-0.417 (inactive)
